Screening data as filed in PubChem.
PvdQ acylase: P. aeruginosa PvdQ acylase inhibitors, primary screen, biochemical, fluorescence, plate reader and imaging, single point; PvdQ acylase [Pseudomonas aeruginosa LESB58]; purified PvdQ acylase; inhibition, % at 10 µM; hit rate 0.063% among 340,000; AID 488965, 2010; in the data active = inhibition above about 30%, passing the limit was not always enough
N-glyco inh: increase of ERlucT glycosylation luciferase signal, primary screen, N-linked glycosylation inhibitor project, D54 ERlucT cells, luminescence, set 2; hit rate 0.23% among 360,000; AID 588692, 2011; D54 ERlucT glycosylation luciferase reporter, 24 h; percent of 100 nM tunicamycin response; reporter increase, % at 12.5 µM;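 active = mean luciferase reporter signal, scaled so untreated is 0 and the glycosylation-blocking control 100, at or above a set limit in every replicate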;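 note: luciferase carries N-glycosylation sites so blocking glycosylation raises the light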
ERp5 inh: inhibitors of ERp5-driven insulin aggregation, primary screen, biochemical, turbidity, absorbance 650 nm, single point. inhibition, % at 9.99 µM. 90 min. hit rate 0.05% among 350,000;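 active = mean replicate inhibition above about 25%, with every replicate also reaching it, limit read from the data, passing the limit was not always enough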
PDI inh: inhibitors of human PDI, primary screen, biochemical, turbidity, single point, plate reader | Protein disulfide-isomerase (Homo sapiens), P07237 | PDI insulin aggregation turbidity, A650, 90 min | inhibition, % at 10 µM | hit rate 0.052% among 350,000 | AID 588391, 2011;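 active = mean inhibition across replicates of 30% or more, whatever share of single replicates reach that level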
Target sequence (P07237 whole entry, looked up): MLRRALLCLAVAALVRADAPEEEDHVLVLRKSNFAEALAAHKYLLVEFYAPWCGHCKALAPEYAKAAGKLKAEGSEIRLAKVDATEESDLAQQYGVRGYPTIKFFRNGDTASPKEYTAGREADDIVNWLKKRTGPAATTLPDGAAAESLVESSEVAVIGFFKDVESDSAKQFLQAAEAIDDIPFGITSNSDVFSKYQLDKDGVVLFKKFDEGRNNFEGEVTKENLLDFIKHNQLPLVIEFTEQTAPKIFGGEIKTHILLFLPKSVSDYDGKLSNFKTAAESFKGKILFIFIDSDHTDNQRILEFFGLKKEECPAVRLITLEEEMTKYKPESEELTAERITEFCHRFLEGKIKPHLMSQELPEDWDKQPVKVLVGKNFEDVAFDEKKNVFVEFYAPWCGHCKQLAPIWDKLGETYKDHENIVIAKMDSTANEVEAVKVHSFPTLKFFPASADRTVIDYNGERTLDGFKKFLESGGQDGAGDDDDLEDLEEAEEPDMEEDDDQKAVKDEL
Vif imaging: HIV Vif self-association inhibitors, primary screen, imaging, HEK293T, single point | AID 602346, 2012 | hit rate 0.35% among 340,000 | HEK293T cells, Vif self-association by quenched fluorescence, 24 h | inhibition, % at 7.49 µM; in the data active = inhibition above about 50%, passing the limit was not always enough
Each line names hits and unclear results; the compound was inactive in the other large screens; ! = a repeat was not active. A selection: hits, their analogues and other compounds. The true share with any hit is near 0.56%.

CC(Oc1ccccc1F)C(=O)NNC(=O)CCS(=O)(=O)c1ccccc1Cl (stereo not drawn)	none
O=C(C1CCOCC1)N1CC(=O)N2[C@H](C1)[C@@H](c1ccc(C#CC3CC3)cc1)[C@@H]2CO	none (no result: PvdQ acylase, N-glyco inh, PDI inh, Vif imaging)
Cc1ccc2c(c1)C1C3CCC(C3)C1S(=O)N2 (stereo not drawn)	PvdQ acylase 56.6
CCCCN(C=O)c1c(CC)nc2ccc(C(=O)NCCc3c[nH]c4ccccc34)cn12	none (no result: PvdQ acylase)
O=C(CCCCn1c(=O)[nH]c2ccccc2c1=O)N1CCN(c2cccc(C(F)(F)F)c2)CC1	none (no result: ERp5 inh, Vif imaging)
COc1ccc(/C=C2\COc3ccccc3C2=O)cc1OC	N-glyco inh 36 (no result: ERp5 inh)
Cc1nn(Cc2c(Cl)cccc2Cl)c(C)c1NC(=O)c1cnn2c(C(F)F)cc(-c3ccccc3)nc12	Vif imaging 104 (no result: ERp5 inh)
CC(=NCc1cccnc1)C1=C(O)c2ccccc2C1=O	none (no result: ERp5 inh)
CCC(C)Sc1ccc([C@@H]2[C@@H]3C(=O)N(C)C(=O)[C@@H]3[C@]3(C(=O)OC)CCCCN23)cc1OC (stereo partly drawn)	none
Cc1onc(-c2ccccc2)c1C(=O)N1CCN(S(=O)(=O)c2ccc(OC(F)(F)F)cc2)CC1	none
C/C=C/c1cnc2c(c1)C(=O)N([C@H](C)CO)C[C@@H](C)[C@H](CN(C)C(=O)c1cccnc1)O2	none (no result: PvdQ acylase, N-glyco inh, PDI inh, Vif imaging)
CCN1c2ccccc2NC2C1C(C(C)=O)C(=O)N2c1ccc(Cl)cc1 (stereo not drawn)	Vif imaging active
Cc1ccc2c(c1)[C@H]1[C@H](CO2)[C@H](c2ccccc2)[C@]2(C)C(=O)Nc3cc(F)c(F)cc3C(=O)N12	none
COc1cc([C@@H]2c3cc4c(cc3[C@H](O)[C@H]3COC(=O)[C@H]23)OCO4)cc(OC)c1OC	Vif imaging active
COc1ccc2nc(C)cc(N/N=C/c3ccccc3)c2c1	none (no result: ERp5 inh)
Cc1ccc2c(CN3CCN(S(=O)(=O)c4ccc(Cl)cc4)CC3)cc(=O)oc2c1C	none
Cc1ccc(S(=O)(=O)Nc2ccc3c(c2)n(C)c(=O)n3C)cc1	N-glyco inh 65
COc1ccc(CN(CCC(c2ccccc2)c2ccc(OC(C)C)cc2)C(=O)CCl)cc1OC (stereo not drawn)	PDI inh 85.9 (no result: ERp5 inh)
CCN1/C(=C/c2ccc3ccccc3[n+]2CC)C=Cc2ccccc21	N-glyco inh 85 (no result: ERp5 inh)
O=C(COc1ccccc1)N(Cc1ccco1)c1ccc(O)cc1	none (no result: ERp5 inh)
CCOC(=O)N1CCN(c2nc3ccccn3c(=O)c2C=O)CC1	PvdQ acylase 31.2
c1ccc2cc(-c3csnn3)ccc2c1	PvdQ acylase 35 (no result: ERp5 inh)
COc1ccc(NC(=O)CCN2C(=O)C3CC=CCC3C2=O)cc1S(=O)(=O)N1CCCCC1 (stereo not drawn)	Vif imaging 72.9
C(=N\Nc1nc2ccccc2[nH]1)/c1ccc2ncccc2c1	N-glyco inh 45
O=c1cc(-c2ccc(Cl)cc2)oc(=O)[nH]1	none
Cc1cc(C)c2c(N)c3ccccc3nc2n1	N-glyco inh 123.0 (no result: ERp5 inh)
O=C(CN1C(=O)NC2(CCCC2)C1=O)Nc1cc(C(F)(F)F)ccc1N1CCCCC1	ERp5 inh 34
Cc1ccc(O)c(C(=O)/C=C/c2ccc3c(c2)OCCO3)c1	PvdQ acylase 64.3 (no result: Vif imaging)
COc1ccccc1C(=O)/C=C/c1ccc(N2CCCCC2)c([N+](=O)[O-])c1	none
CN(C)c1ccc(C(C#N)c2ccc(Cl)cc2)nn1 (stereo not drawn)	none
Cc1ccc(N2C(=O)Nc3ccccc3C2(O)C(=O)N2CCN(c3ccccn3)CC2)cc1C (stereo not drawn)	N-glyco inh 29
CCC(=O)Nc1ccc(-c2nnc(SCc3ccc(C(=O)Nc4nccs4)cc3)n2CC)cc1	Vif imaging 67.3 (no result: ERp5 inh)
O=C(CCCSc1nc2ccccc2c(=O)[nH]1)c1ccccc1	Vif imaging 52
Cc1ccc(C(=O)C=Cc2ccc3c(c2)OCO3)c(C)c1	none (no result: PvdQ acylase)
Cn1c(=O)cc2c3c(c(N4CCCCC4)ccc31)C(=O)c1ccccc1-2	N-glyco inh 27.8 (no result: PvdQ acylase)
C[C@@H]1CN([C@H](C)CO)C(=O)c2cc(NS(=O)(=O)c3cn(C)cn3)ccc2O[C@@H](C)CCCCO[C@@H]1CN(C)Cc1ccccc1	none (no result: PvdQ acylase, N-glyco inh, PDI inh, Vif imaging)
COc1ccc(C)cc1NC(=O)c1cc2ccccc2cc1OCC(=O)NCc1ccco1	none (no result: ERp5 inh)
Cn1cnc2nc[nH]c2c1=S	none
COc1cc(NCc2ccccc2)c2ncn(C(C)C)c2c1	none
CC(=O)Nc1ccc(NC(=O)C2CCCCC2C(=O)O)cc1 (stereo not drawn)	none (no result: ERp5 inh)
O=C(Nc1ccc(Cl)c(Cl)c1)N1CCSC1c1ccco1 (stereo not drawn)	none (no result: ERp5 inh)
CCOc1ccc(NC(=O)c2ccco2)c([N+](=O)[O-])c1	none
O=C(Nc1c(Cl)ccc2nsnc12)c1ccc([N+](=O)[O-])o1	N-glyco inh 46.0
CCC(=O)Nc1ccc2c(c1)C(=O)N(C)[C@@H]1CC[C@@H](CC(=O)NCC3CC3)O[C@H]1CO2	none (no result: PvdQ acylase, N-glyco inh, PDI inh, Vif imaging)
O=C(CNC(=O)c1ccncc1)N/N=C/c1ccccn1	Vif imaging 59
O=C(NCCN1CCNCC1)c1ccccc1O	Vif imaging 61.7 (no result: PvdQ acylase)
CC(NC(=O)c1ccc(Cn2cc([N+](=O)[O-])cn2)o1)c1ccccc1 (stereo not drawn)	none (no result: ERp5 inh, Vif imaging)
CN=C1c2cc3c(Br)c(OC)ccc3n2CCN1C	none
CC(=O)Nc1cccc(NC(=O)CSc2nc(=O)n3cccc(C)c3n2)c1	none
Clc1ccc2oc(-c3ccccc3)cc(=NCCCN3CCOCC3)c2c1	none
C[C@@H]1CCCCO[C@@H](CN(C)Cc2ccc(C(=O)O)cc2)[C@@H](C)CN([C@@H](C)CO)C(=O)c2cc(NS(C)(=O)=O)ccc2O1	none (no result: PvdQ acylase, N-glyco inh, PDI inh, Vif imaging)
CCOc1ccc(S(=O)(=O)NCc2cccnc2)cc1NC(=O)c1ccccc1F	none
COc1ccc(/C=C2/CCc3ccccc3C2=O)cc1OC	none (no result: ERp5 inh)
CCCNC(=O)N1CC2(C1)[C@@H](c1ccccc1)[C@@H](CO)N2C(=O)C1CCC1	none (no result: PvdQ acylase, N-glyco inh, PDI inh, Vif imaging)
CCOC(=O)CC(=O)CSc1nc2ccc(C)cc2cc1C#N	Vif imaging 82.5
COCCNC(=O)/C(C#N)=C/c1cc(Br)c(O)c(OC)c1	none
CSc1ncccc1C(=O)OCC(=O)NC(C)(C)C	Vif imaging 51.7
Cc1ccc(CN2CCN(/N=C/c3cc(Br)ccc3F)CC2)cc1	none
COc1ccc(CCNC(=O)c2cc(-c3ccco3)on2)cc1OC	N-glyco inh 63.3
COc1cccc(CNC(=O)COC(=O)c2ccc(C(=O)c3ccccc3)cc2)c1	none
O=C(NCCCN1CCOCC1)c1cc(-c2ccccc2)on1	N-glyco inh 29.5
C[C@H]1CCCCO[C@H](CN(C)C(=O)Nc2ccc3c(c2)OCO3)[C@@H](C)CN([C@@H](C)CO)C(=O)c2cc(N(C)C)ccc2O1	none (no result: PvdQ acylase, N-glyco inh, PDI inh, Vif imaging)
Cc1cc(/C=C2/C(=O)N(C)C(=S)N2C)ccc1N1CCCC1	none
